# Inconclusive results are not listed. The source made the active and inactive calls. How the source made its calls, unless noted: active means hit-call score of the fitted dose curve at least 0.9, where 1 is the maximum; inconclusive means response in the unintended direction; inactive means score below 0.9.
# Tests used:
# [1] = target: human RAR-related Orphan Receptor gamma (RORg), RORC (gene 6097) (UniProt P51449); test: ATG_RORg_TRANS: Attagene TRANS-FACTORIAL HepG2 Assay for human RAR-related Orphan Receptor gamma (RORg) (AID 2283011)
# Method in brief: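 HepG2 cells transiently transfected with GAL4-UAS reporter units and chimeric RORg-Gal4 construct; after 24 h chemical exposure, reporter mRNA measured by RT-PCR with fluorescent capillary electrophoresis, gain of signal fitted against DMSO.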
# [2] = target: Retinoic acid receptor RXR-alpha (Homo sapiens) (UniProt P19793); test: ATG_RXRa_TRANS: Attagene TRANS-FACTORIAL HepG2 Assay for human Retinoid X Receptor alpha (RXRa) (AID 2283012)
# Method in brief: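 TRANS format reporting activity of exogenous RXRa-Gal4 chimera in transiently transfected HepG2, 24 h exposure. Reporter transcripts quantified by RT-PCR with capillary electrophoresis, with gain of signal scored relative to DMSO.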
# [3] = target: human Retinoid X Receptor beta (RXRb), RXRB (gene 6257) (UniProt P28702); test: ATG_RXRb_TRANS: Attagene TRANS-FACTORIAL HepG2 Assay for human Retinoid X Receptor beta (RXRb) (AID 2283013)
# Method in brief: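 Readout is reporter transcript induction after 24 h dosing. It is measured by RT-PCR of total RNA followed by fluorescent capillary electrophoresis. HepG2 liver cells carry transfected multiple reporter units driven by an exogenous RXRb-Gal4 fusion; activity is relative to DMSO.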
# [4] = target: human Thyroid Receptor alpha (THRa1), THRA (gene 7067) (UniProt P10827); test: ATG_THRa1_TRANS: Attagene TRANS-FACTORIAL HepG2 Assay for human Thyroid Receptor alpha (THRa1) (AID 2283014)
# Method in brief: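 HepG2 cells transiently transfected with chimeric NR-Gal4 and GAL4-UAS reporter units, dosed 24 h. Reporter mRNA quantified by RT-PCR, fluorescent labeling, HpaI digestion and capillary electrophoresis; gain-of-signal fit versus DMSO.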
# [5] = read-out: E-selectin (Homo sapiens) (UniProt P16581); test: BSK_3C_Eselectin: BioMAP Diversity Plus: 3C Assay for Eselectin Biomarker Activity (AID 2283015; active means hit-call score of the fitted dose curve at least 0.9, where 1 is the maximum; inactive means score below 0.9;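 on outcome: cell surface E-selectin protein quantified by ELISA 24 h after dosing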); details: primary human endothelial cells (HUVEC); actives raise or lower the signal
# Method in brief: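 Primary human umbilical vein endothelial cells (3C system), read 24 h after compound addition; E-selectin measured by ELISA. Bidirectional curve fitting against DMSO baseline; cytotoxicity by parallel SRB total-protein staining.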
# [6] = read-out: Interleukin-1 alpha (IL1a), IL1A (gene 3552); test: BSK_BE3C_IL1a: BioMAP Diversity Plus: BE3C Assay for Interleukin-1 alpha (IL1a) Biomarker Activity (AID 2283016; active means hit-call score of the fitted dose curve at least 0.9, where 1 is the maximum; inactive means score below 0.9); details: primary human bronchial epithelial cells; actives raise or lower the signal
# Method in brief: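 IL-1a measured by ELISA after 24 h treatment of human primary bronchial epithelial cells, with gain or loss of signal fitted versus DMSO. Parallel cultures stained with SRB gauge overt cytotoxicity.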
# [7] = read-out: Monocyte Chemoattractant Protein-1 (MCP1), CCL2 (gene 6347); test: BSK_3C_MCP1: BioMAP Diversity Plus: 3C Assay for Monocyte Chemoattractant Protein-1 (MCP1) Biomarker Activity (AID 2283017; active means hit-call score of the fitted dose curve at least 0.9, where 1 is the maximum; inactive means score below 0.9); details: primary human endothelial cells (HUVEC); actives raise or lower the signal
# Method in brief: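 Human umbilical vein endothelial cells (3C system) exposed to chemicals for 24 h; MCP-1 quantified by ELISA against the DMSO baseline with bidirectional fitting, and parallel SRB staining used to assess cytotoxicity.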
# [8] = read-out: Human Leukocyte Antigen - DR isotype (HLADR), HLA-DRA (gene 3122); test: BSK_3C_HLADR: BioMAP Diversity Plus: 3C Assay for Human Leukocyte Antigen - DR isotype (HLADR) Biomarker Activity (AID 2283019; active means hit-call score of the fitted dose curve at least 0.9, where 1 is the maximum; inactive means score below 0.9;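 on outcome: ELISA of cell-surface HLA-DR on HUVEC 24 h after dosing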); details: primary human endothelial cells (HUVEC); actives raise or lower the signal
# Method in brief: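 HUVEC monoculture, HLA-DR measured by ELISA 24 h after chemical dosing. Fitted bidirectionally against DMSO baseline; parallel SRB staining assessed cytotoxicity, with 3C proliferation read by SRB at 48 h.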
# [9] = read-out: Interleukin-8 (IL8), CXCL8 (gene 3576); test: BSK_3C_IL8: BioMAP Diversity Plus: 3C Assay for Interleukin-8 (IL8) Biomarker Activity (AID 2283020; active means hit-call score of the fitted dose curve at least 0.9, where 1 is the maximum; inactive means score below 0.9); details: primary human endothelial cells (HUVEC); actives raise or lower the signal
# Method in brief: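 IL-8 was measured by ELISA in HUVEC cultures 24 h after chemical dosing, with gain or loss of signal fitted relative to DMSO. Parallel SRB total-protein staining tracked overt cytotoxicity.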
# [10] = read-out: Monocyte Chemoattractant Protein-1 (MCP1), CCL2 (gene 6347); test: BSK_4H_MCP1: BioMAP Diversity Plus: 4H Assay for Monocyte Chemoattractant Protein-1 (MCP1) Biomarker Activity (AID 2283018; active means hit-call score of the fitted dose curve at least 0.9, where 1 is the maximum; inactive means score below 0.9); details: primary human endothelial cells (HUVEC); actives raise or lower the signal
# Method in brief: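 ELISA of MCP-1 (CCL2) 24 h after chemical dosing of HUVEC in the BioMAP 4H system. Gain or loss versus DMSO fitted; parallel SRB staining (560 nm) tracked overt cytotoxicity.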
# E-selectin (Homo sapiens), sequence (P16581 whole entry, looked up): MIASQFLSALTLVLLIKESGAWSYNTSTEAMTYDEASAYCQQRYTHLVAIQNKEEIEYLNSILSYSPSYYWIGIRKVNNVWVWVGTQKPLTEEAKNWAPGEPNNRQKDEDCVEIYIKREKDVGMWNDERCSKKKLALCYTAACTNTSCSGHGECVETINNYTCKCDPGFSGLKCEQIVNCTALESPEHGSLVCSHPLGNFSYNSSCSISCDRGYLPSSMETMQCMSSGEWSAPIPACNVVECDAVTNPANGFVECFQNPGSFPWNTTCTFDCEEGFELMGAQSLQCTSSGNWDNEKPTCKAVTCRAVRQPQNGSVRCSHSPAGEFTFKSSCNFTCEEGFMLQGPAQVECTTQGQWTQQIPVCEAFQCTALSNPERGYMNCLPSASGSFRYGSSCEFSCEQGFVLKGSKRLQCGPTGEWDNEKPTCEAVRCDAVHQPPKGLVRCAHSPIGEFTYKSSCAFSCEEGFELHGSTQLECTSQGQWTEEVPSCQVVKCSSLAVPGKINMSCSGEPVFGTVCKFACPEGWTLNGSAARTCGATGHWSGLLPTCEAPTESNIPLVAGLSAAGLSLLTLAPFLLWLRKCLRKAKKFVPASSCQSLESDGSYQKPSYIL
# human RAR-related Orphan Receptor gamma (RORg), RORC (gene 6097), sequence (P51449 whole entry, looked up, the tested form may be a part): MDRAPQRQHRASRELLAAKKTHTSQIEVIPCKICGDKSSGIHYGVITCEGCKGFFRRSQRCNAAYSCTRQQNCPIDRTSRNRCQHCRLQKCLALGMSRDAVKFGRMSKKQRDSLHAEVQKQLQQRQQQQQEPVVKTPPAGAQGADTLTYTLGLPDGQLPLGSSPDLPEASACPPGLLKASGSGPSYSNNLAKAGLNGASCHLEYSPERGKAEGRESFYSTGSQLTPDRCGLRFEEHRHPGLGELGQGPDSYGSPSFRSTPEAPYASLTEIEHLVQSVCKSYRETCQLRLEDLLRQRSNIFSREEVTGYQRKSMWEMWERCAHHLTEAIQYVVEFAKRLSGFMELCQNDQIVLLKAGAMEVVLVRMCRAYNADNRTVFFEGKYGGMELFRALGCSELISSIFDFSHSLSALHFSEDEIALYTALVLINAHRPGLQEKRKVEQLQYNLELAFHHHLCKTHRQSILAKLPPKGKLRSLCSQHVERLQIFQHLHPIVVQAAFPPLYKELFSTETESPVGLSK
# human Retinoid X Receptor beta (RXRb), RXRB (gene 6257), sequence (P28702 whole entry, looked up, the tested form may be a part): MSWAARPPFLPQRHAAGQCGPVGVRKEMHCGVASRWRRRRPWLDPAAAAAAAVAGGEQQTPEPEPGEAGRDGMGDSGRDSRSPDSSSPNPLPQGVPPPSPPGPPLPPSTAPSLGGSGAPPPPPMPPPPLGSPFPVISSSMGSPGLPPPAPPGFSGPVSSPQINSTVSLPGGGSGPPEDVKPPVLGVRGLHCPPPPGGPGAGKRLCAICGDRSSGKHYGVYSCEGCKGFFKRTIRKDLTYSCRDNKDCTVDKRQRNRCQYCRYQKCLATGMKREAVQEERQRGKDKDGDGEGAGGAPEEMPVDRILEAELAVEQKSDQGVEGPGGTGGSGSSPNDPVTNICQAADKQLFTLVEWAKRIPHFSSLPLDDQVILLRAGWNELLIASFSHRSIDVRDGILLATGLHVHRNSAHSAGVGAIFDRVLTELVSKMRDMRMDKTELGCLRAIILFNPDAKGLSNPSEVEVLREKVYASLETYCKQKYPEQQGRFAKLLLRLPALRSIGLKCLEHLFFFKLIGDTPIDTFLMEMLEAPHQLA
# human Thyroid Receptor alpha (THRa1), THRA (gene 7067), sequence (P10827 whole entry, looked up, the tested form may be a part): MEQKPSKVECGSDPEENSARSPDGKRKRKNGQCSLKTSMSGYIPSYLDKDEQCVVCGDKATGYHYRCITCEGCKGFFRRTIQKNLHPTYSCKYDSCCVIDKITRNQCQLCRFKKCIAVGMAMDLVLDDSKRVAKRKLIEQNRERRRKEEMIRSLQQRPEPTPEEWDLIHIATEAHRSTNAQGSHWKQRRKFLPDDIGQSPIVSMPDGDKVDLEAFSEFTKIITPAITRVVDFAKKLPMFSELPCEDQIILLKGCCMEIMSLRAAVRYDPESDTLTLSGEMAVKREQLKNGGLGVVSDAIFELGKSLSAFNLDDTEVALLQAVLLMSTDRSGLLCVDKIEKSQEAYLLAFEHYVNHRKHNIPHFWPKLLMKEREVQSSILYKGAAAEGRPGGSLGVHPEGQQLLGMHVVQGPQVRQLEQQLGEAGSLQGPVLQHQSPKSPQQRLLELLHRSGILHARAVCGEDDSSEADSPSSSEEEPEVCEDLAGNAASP
# Retinoic acid receptor RXR-alpha (Homo sapiens), sequence (P19793 whole entry, looked up, the tested form may be a part): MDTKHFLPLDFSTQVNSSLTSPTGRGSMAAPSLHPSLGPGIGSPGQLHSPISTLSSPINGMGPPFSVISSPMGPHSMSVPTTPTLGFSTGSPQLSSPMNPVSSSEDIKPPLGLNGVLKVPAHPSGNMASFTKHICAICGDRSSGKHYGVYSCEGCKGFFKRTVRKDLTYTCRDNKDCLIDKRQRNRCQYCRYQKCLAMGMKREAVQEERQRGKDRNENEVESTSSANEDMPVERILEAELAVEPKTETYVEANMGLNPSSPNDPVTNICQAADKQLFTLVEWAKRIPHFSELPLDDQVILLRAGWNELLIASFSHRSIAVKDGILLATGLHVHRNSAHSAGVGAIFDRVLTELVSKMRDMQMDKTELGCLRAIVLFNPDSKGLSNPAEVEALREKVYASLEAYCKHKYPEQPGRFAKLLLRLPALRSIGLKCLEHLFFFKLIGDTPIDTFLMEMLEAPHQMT
compound,measurement,setting,value
OCC#CCO,outcome,[1],inactive
same,outcome,[2],inactive
CCN(CCC#N)c1ccc(N=Nc2ccc([N+](=O)[O-])cc2)cc1,outcome,[1],inactive
same,outcome,[2],inactive
CC1CCC(C(C)C)C(O)C1 (stereo not drawn),outcome,[1],inactive
same,outcome,[2],inactive
O=C(O)c1ccc(O)cc1,outcome,[1],inactive
same,outcome,[2],inactive
same,outcome,[3],inactive
CCCCCCOC(=O)C(C)C,outcome,[1],inactive
O=C(O)CCCCCCCCCCCC(=O)O,outcome,[1],inactive
same,outcome,[2],inactive
O=C1NC2NC(=O)NC2N1 (stereo not drawn),outcome,[1],inactive
CC(Oc1cc(Cl)ccc1Cl)C(=O)O (stereo not drawn),outcome,[1],inactive
C=Cc1ccc(C(C)(C)C)cc1,outcome,[1],inactive
same,outcome,[2],inactive
same,outcome,[3],inactive
CCOC(=O)c1ccc(N)cc1,outcome,[1],inactive
same,outcome,[2],inactive
COc1ccccc1[N+](=O)[O-],outcome,[1],inactive
same,outcome,[2],inactive
CCOC(=O)C1OC1c1ccccc1 (stereo not drawn),outcome,[1],inactive
C=CC(=C)CCCC(C)(C)OC(C)=O,outcome,[1],inactive
same,outcome,[2],inactive
CC(=O)CC(=O)Nc1ccc(C)cc1C,outcome,[1],inactive
same,outcome,[2],inactive
CCCC(=O)OCCc1ccccc1,outcome,[1],inactive
COCCOCCOCCO,outcome,[1],inactive
same,outcome,[2],inactive
CCCCCCCC(=O)OCCCCCC,outcome,[1],inactive
same,outcome,[2],inactive
same,outcome,[3],inactive
Cc1ncc([N+](=O)[O-])n1CCO,outcome,[1],inactive
same,outcome,[2],inactive
same,outcome,[3],inactive
CCOc1ccc(NC(=O)CC(C)=O)cc1,outcome,[1],inactive
Nc1ccc(Cl)c([N+](=O)[O-])c1,outcome,[1],inactive
same,outcome,[2],inactive
C=CCOC(=O)CCCCCC,outcome,[1],inactive
same,outcome,[2],inactive
same,outcome,[3],inactive
COC(C)(C)CCO,outcome,[1],inactive
C=CCN(CC=C)CC=C,outcome,[1],inactive
same,outcome,[2],inactive
CCCN(CCC)S(=O)(=O)c1ccc(C(=O)O)cc1,outcome,[1],inactive
CC(=O)OCCCc1ccccc1,outcome,[1],inactive
same,outcome,[2],inactive
same,outcome,[3],inactive
COc1cc(C(C)C)ccc1C,outcome,[1],inactive
same,outcome,[2],inactive
[Cl][Au]([Cl])[Cl],outcome,[1],inactive
COc1ccc(N=Nc2cc(C)c(N=Nc3ccc(S(=O)(=O)O)cc3)cc2OC)cc1,outcome,[1],inactive
CCCCC1(COC(=O)CCC(=O)O)C(=O)N(c2ccccc2)N(c2ccccc2)C1=O,outcome,[1],inactive
CCOc1ccc(NC(=O)CC(C)O)cc1 (stereo not drawn),outcome,[1],inactive
COCCOC(=O)c1ccccc1C(=O)OCCOC,outcome,[1],inactive
C=C(C)C(=O)OCCOC1CC2CC1C1C=CCC21 (stereo not drawn),outcome,[1],inactive
Cc1ccc(N)c(S(=O)(=O)O)c1,outcome,[1],inactive
same,outcome,[2],inactive
C=C(C#N)C(=O)OCC,outcome,[1],inactive
ON=C1CCCCC1,outcome,[1],inactive
same,outcome,[2],inactive
same,outcome,[3],inactive
CC(C)OCCO,outcome,[1],inactive
same,outcome,[2],inactive
Oc1c(Cl)cc(Cl)c(Cl)c1Cc1c(O)c(Cl)cc(Cl)c1Cl,outcome,[1],inactive
same,outcome,[2],inactive
same,AC50,[3],12.7 µM (active)
same,AC50,[4],0.657 µM (active)
same,AC50,[5],13 µM (active)
same,AC50,[6],2.02 µM (active)
same,AC50,[7],32.6 µM (active)
same,AC50,[8],2.48 µM (active)
same,AC50,[9],28.2 µM (active)
CN(c1nccc(=O)[nH]1)C1CCN(c2nc3ccccc3n2Cc2ccc(F)cc2)CC1,outcome,[1],inactive
same,outcome,[2],inactive
same,outcome,[3],inactive
same,outcome,[4],inactive
same,outcome,[5],inactive
same,outcome,[6],inactive
same,outcome,[7],inactive
same,outcome,[8],inactive
same,outcome,[9],inactive
CCOC(=O)CC(C)O (stereo not drawn),outcome,[1],inactive
same,outcome,[2],inactive
same,outcome,[4],inactive
O=C(O)c1cc(C(=O)O)cc([N+](=O)[O-])c1,outcome,[1],inactive
same,outcome,[2],inactive
same,outcome,[3],inactive
same,outcome,[4],inactive
NCc1ccco1,outcome,[1],inactive
same,outcome,[2],inactive
same,outcome,[3],inactive
CCO/C=C1\N=C(c2ccccc2)OC1=O,outcome,[1],inactive
same,outcome,[2],inactive
same,outcome,[3],inactive
CC1(C)O[C@@H]2C[C@H]3[C@@H]4CCC5=CC(=O)C=C[C@]5(C)[C@@]4(F)[C@@H](O)C[C@]3(C)[C@]2(C(=O)CO)O1,outcome,[1],inactive
same,outcome,[2],inactive
same,outcome,[3],inactive
same,outcome,[4],inactive
CC(C)=CCCC(C)CC(=O)O (stereo not drawn),outcome,[1],inactive
same,outcome,[2],inactive
same,outcome,[3],inactive
CCCCC(CC)COC(=O)c1ccc(O)cc1 (stereo not drawn),outcome,[1],inactive
same,outcome,[2],inactive
same,AC50,[3],33.4 µM (active)
same,outcome,[4],inactive
COc1ccc(OC)c(N=Nc2c(O)ccc3ccccc23)c1,outcome,[1],inactive
same,outcome,[2],inactive
same,outcome,[3],inactive
same,outcome,[4],inactive
same,outcome,[5],inactive
same,AC50,[6],2.11 µM (active)
same,AC50,[7],20 µM (active)
same,outcome,[10],inactive
same,AC50,[8],10.9 µM (active)
same,outcome,[9],inactive
c1ccc(Oc2ccccc2)cc1,outcome,[1],inactive
same,outcome,[2],inactive
same,AC50,[3],114 µM (active)
same,AC50,[5],35.9 µM (active)
same,outcome,[6],inactive
same,AC50,[7],30.3 µM (active)
same,AC50,[8],32.8 µM (active)
same,AC50,[9],20 µM (active)
CC(C)CCCCCCCCCCCCCCC(=O)O,outcome,[1],inactive
same,outcome,[2],inactive
same,AC50,[3],11.4 µM (active)
same,outcome,[4],inactive
CCC(C)c1cc([N+](=O)[O-])cc([N+](=O)[O-])c1OC(=O)OC(C)C (stereo not drawn),outcome,[1],inactive
same,AC50,[2],32.6 µM (active)
same,AC50,[5],17.9 µM (active)
same,AC50,[6],25.4 µM (active)
same,AC50,[7],29.5 µM (active)
same,AC50,[8],9.38 µM (active)
same,AC50,[9],34.1 µM (active)
CC1=CC[C@@]23C[C@@H]1C(C)(C)[C@@H]2CC[C@H]3C,outcome,[1],inactive
same,AC50,[3],58.9 µM (active)
Cc1c(Cl)cccc1[N+](=O)[O-],outcome,[1],inactive
same,outcome,[3],inactive
CCCCCC(C)=O,outcome,[1],inactive
same,outcome,[2],inactive
same,outcome,[3],inactive
CC1=NN(c2ccc(S(=O)(=O)O)cc2)C(=O)C1,outcome,[1],inactive
same,outcome,[2],inactive
same,outcome,[3],inactive
CCCCCCCCCCCCCC(=O)OCC(O)CO (stereo not drawn),outcome,[1],inactive
same,outcome,[2],inactive
same,outcome,[3],inactive
